Whole data set: some 18,000 sequences, median “log2 normalized intensity” near 0.36, cut for the highest 2% near 7.3. Only a selection was taken, and the highest values are over-represented in it overall.

The test concerns the target T1, HNF4alpha8 (COS-7 nuclear extract) (Homo sapiens, UniProt P41235-5 1-452).
T1 sequence: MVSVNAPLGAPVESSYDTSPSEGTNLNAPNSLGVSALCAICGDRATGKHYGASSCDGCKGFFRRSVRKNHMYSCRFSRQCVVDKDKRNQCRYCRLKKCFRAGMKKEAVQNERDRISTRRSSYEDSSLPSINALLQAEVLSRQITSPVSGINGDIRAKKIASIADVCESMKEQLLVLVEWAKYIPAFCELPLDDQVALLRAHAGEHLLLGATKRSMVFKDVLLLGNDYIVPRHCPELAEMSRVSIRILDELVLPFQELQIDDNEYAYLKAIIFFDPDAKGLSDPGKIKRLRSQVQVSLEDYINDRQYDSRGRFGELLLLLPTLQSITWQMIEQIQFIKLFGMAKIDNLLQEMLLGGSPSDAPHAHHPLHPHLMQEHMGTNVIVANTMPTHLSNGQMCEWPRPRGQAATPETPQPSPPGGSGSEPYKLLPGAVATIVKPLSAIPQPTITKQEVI
The test can be described thus: protein-binding microarray; COS-7 nuclear extract on double-stranded Agilent 4x180k PBM; binding buffer, salt, pH and temperature not given in the material; high values mean tight binding. The conditions noted are these: chain copies: 2; label: 3' end of strand 1 on the slide; dsDNA, one strand shown. A digest of the protocol: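 Binding signal is the background-corrected, normalized gProcessedSignal calculated by Agilent software. It was measured by applying nuclear extracts of COS-7 cells transiently transfected with a human HNF4α isoform expression vector to a custom Agilent SurePrint G3 4x180k array of ~44,000 double-stranded ~60-nt test sequences in quadruplicate, then imaging bound HNF4α on an Agilent G2565CA scanner at 2-µm resolution.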
Regarding “TCTCAGGTGAGCAGAGGGAGGACAAAGTTCGCCTAGGGAGATTAGAGTATCGGTCGA”, the binding signal is 5.01 log2 normalized intensity. As to “TACAGGCGTGAGCCACCGCGCCCCGCCCCCGCCTAGGGAGATTAGAGTATCGGTCGA”, the binding signal came to 6.17 log2 normalized intensity. Next, “TCAGACAAGTTGCAGGGATGGACTTTAATCGCCTAGGGAGATTAGAGTATCGGTCGA”: 7.17 log2 normalized intensity. Next, “TAGGCATTGTCTTGAAAGATAAAGTGTCTCGCCTAGGGAGATTAGAGTATCGGTCGA”: 1.48 log2 normalized intensity. Next, “GGATATTTGATCAAAGGTCAGCTCTCCTTTGCCTAGGGAGATTAGAGTATCGGTCGA”: 5.11 log2 normalized intensity; “ATCTCAGCTCACTGTAACCTTTGCCCCCCTGCCTAGGGAGATTAGAGTATCGGTCGA”: 9.22 log2 normalized intensity; “GGGGCAGAGTGAGCAGCACTTTTGGAGTTTGCCTAGGGAGATTAGAGTATCGGTCGA”: 2.17 log2 normalized intensity. Turning to “AAAAAAAAAAATTACTGACCCTTGCACTGTGCCTAGGGAGATTAGAGTATCGGTCGA”, the binding signal amounted to 5.45 log2 normalized intensity. Next, “TTGGACTTTGACCTCCAAAATTATAAGTCAGCCTAGGGAGATTAGAGTATCGGTCGA”: 8.58 log2 normalized intensity; “ACCCACCCACACCTCCCCTTTGTTTAACTTGCCTAGGGAGATTAGAGTATCGGTCGA”: 2.79 log2 normalized intensity; “CGGTCAGCTGCTTGACTTAGTACATGGCCTGCCTAGGGAGATTAGAGTATCGGTCGA”: 0.903 log2 normalized intensity.

As to “TTCCAGGCTTGTACCTTGACCTTCTCTGTTGCCTAGGGAGATTAGAGTATCGGTCGA”, the binding signal was found to be 6.19 log2 normalized intensity. Next, “TGGTGCTATCTTTGCTCACTGTAACCTTTGGCCTAGGGAGATTAGAGTATCGGTCGA”: 4.34 log2 normalized intensity; “ATAAGGGGCAGCAAACCTACCTGAACTTTGGCCTAGGGAGATTAGAGTATCGGTCGA”: 3.58 log2 normalized intensity. Next, “TCTTATGTCCCTCCTGACCTTTGGACTTGAGCCTAGGGAGATTAGAGTATCGGTCGA”: 10.6 log2 normalized intensity; “GGCGGCTAGTGTACAGGTGACCTTTGGAATGCCTAGGGAGATTAGAGTATCGGTCGA”: 9.41 log2 normalized intensity; “TTGTGGCAGTGAGAACAGGTTCATTCTTTAGCCTAGGGAGATTAGAGTATCGGTCGA”: 0.687 log2 normalized intensity. Next, “TCCTGAGTGATTGTAGTGTCATTGTTATTTGCCTAGGGAGATTAGAGTATCGGTCGA”: 1.98 log2 normalized intensity; “CAGGACTGCGTAACTTACAGTGCACTTTGAGCCTAGGGAGATTAGAGTATCGGTCGA”: 5.6 log2 normalized intensity. Regarding “TTAGGGGTTAGGGTTAGGGTTAGGGTTACGGCCTAGGGAGATTAGAGTATCGGTCGA”, the binding signal stood at 1.17 log2 normalized intensity. Next, “AACGGCCCAGGGTTAGAGGATGACCTTCCCGCCTAGGGAGATTAGAGTATCGGTCGA”: 3.71 log2 normalized intensity. Next, “AGGAGGAGGTTCCTGGAACTCTGACCTTTGGCCTAGGGAGATTAGAGTATCGGTCGA”: 6.98 log2 normalized intensity; “CTAGTGTACAGGTGACCTTTGGAATGAACCGCCTAGGGAGATTAGAGTATCGGTCGA”: 7.75 log2 normalized intensity; “AACCAAGATAGTGACGGAGGTGACCTTTGGGCCTAGGGAGATTAGAGTATCGGTCGA”: 7.34 log2 normalized intensity. Next, “AACACCAGCAACCGCCTACCTTTGGACTTCGCCTAGGGAGATTAGAGTATCGGTCGA”: 6.25 log2 normalized intensity; “CCCTGCAATTTGATTTGTATGATCTTGGGTGCCTAGGGAGATTAGAGTATCGGTCGA”: 1.73 log2 normalized intensity.

For “TCTGACCAGGCTGATTTAGCTATTTGACCTGCCTAGGGAGATTAGAGTATCGGTCGA”, the binding signal was determined as 4.7 log2 normalized intensity. Next, “AGTTCAATTTCCAACAAATGAAACTAAAGGGCCTAGGGAGATTAGAGTATCGGTCGA”: -0.972 log2 normalized intensity; “CACAAACATACAACCATCAAAGGTCACTTTGCCTAGGGAGATTAGAGTATCGGTCGA”: 4.93 log2 normalized intensity; “CAAGCTTGATCCAGGATCCTTCTTGACCAGGCCTAGGGAGATTAGAGTATCGGTCGA”: 1.18 log2 normalized intensity.

Turning to “TCAGATGAGACTTTGGACTTTTGAACTAAGGCCTAGGGAGATTAGAGTATCGGTCGA”, the binding signal worked out at 7.23 log2 normalized intensity. Next, “TGAGGGGACAAAGTTCGTGGAAAGTGGAAGGCCTAGGGAGATTAGAGTATCGGTCGA”: 3.11 log2 normalized intensity; “TGATAAAGGGGGCAAAGGGCATGGGCAGCTGCCTAGGGAGATTAGAGTATCGGTCGA”: 4.41 log2 normalized intensity.

As to “TTGCCTAACTGCTGCATGTCATGACCTTCAGCCTAGGGAGATTAGAGTATCGGTCGA”, the binding signal stood at 3.69 log2 normalized intensity. Next, “CTGCCACATTTTTATCCTTTTTTGAAGGTTGCCTAGGGAGATTAGAGTATCGGTCGA”: 2 log2 normalized intensity.

“GTTGCCTGTGAGTCAGGTACCTGCTTCTGCGCCTAGGGAGATTAGAGTATCGGTCGA”: the binding signal worked out at 0.609 log2 normalized intensity.

Take “ATCCTGCCTCCATTAATTAACCTTTGAGCTGCCTAGGGAGATTAGAGTATCGGTCGA”: the binding signal was found to be 6.76 log2 normalized intensity.

As for “CTTCCAAGGCTGCAAGCAAACCTGCCCTTTGCCTAGGGAGATTAGAGTATCGGTCGA”, the binding signal was 4.57 log2 normalized intensity.

In the case of “TCTACTCCCTGTTCTTACACCTGCTCCCCTGCCTAGGGAGATTAGAGTATCGGTCGA”, the binding signal was determined as 2.97 log2 normalized intensity.

Turning to “CTGGTGTAGTGGGGAGGGCATGGACTTTGGGCCTAGGGAGATTAGAGTATCGGTCGA”, the binding signal was found to be 6.38 log2 normalized intensity. Next, “TTGAAGAAATGGTGGACTTTGTAGCTCAAAGCCTAGGGAGATTAGAGTATCGGTCGA”: 4.79 log2 normalized intensity; “AAATCTGCCCAACCTTTGCCCCTGGAGGGAGCCTAGGGAGATTAGAGTATCGGTCGA”: 4.18 log2 normalized intensity. With “CTGACAAGTATCTCGGTCAAACCTTTGACCGCCTAGGGAGATTAGAGTATCGGTCGA”, the binding signal came out at 6.35 log2 normalized intensity. Next, “GATGATCATGGCTCACTGCACCTTGACCTCGCCTAGGGAGATTAGAGTATCGGTCGA”: 8.12 log2 normalized intensity. Next, “TTTACTTATCATAAGTCAGCCTGGCTGAAGGCCTAGGGAGATTAGAGTATCGGTCGA”: 1.53 log2 normalized intensity.

As to “AGGGCAAAGGTCACCAGCTAAGCTGTTACTGCCTAGGGAGATTAGAGTATCGGTCGA”, the binding signal came out at 5.83 log2 normalized intensity. Next, “CTGCAGATTGACTCAGGCATTCTGACCTTTGCCTAGGGAGATTAGAGTATCGGTCGA”: 7.32 log2 normalized intensity.

For the sequence “GCAAGGAATTCAACCCTTGTCACTTTCCCTGCCTAGGGAGATTAGAGTATCGGTCGA”, the binding signal is 1.82 log2 normalized intensity. With “CACAGACCTGCCTCTCTCTCATGTCTGTACGCCTAGGGAGATTAGAGTATCGGTCGA”, the binding signal was 0.832 log2 normalized intensity. On to “TGGTACTATGACCTTTCACCTTTTAGCTTGGCCTAGGGAGATTAGAGTATCGGTCGA”, for which the binding signal came to 6.25 log2 normalized intensity. Next, “GGTGACCCCTCAGTTTTTCTCTTTTGACCTGCCTAGGGAGATTAGAGTATCGGTCGA”: 4.77 log2 normalized intensity; “TTCAGTCTTTGTCTTAGCCTGCTCTTTTCCGCCTAGGGAGATTAGAGTATCGGTCGA”: 1.12 log2 normalized intensity.

In the case of “GAAGCTGGTAGCATGGCTCAGTCCAAGTCCGCCTAGGGAGATTAGAGTATCGGTCGA”, the binding signal was 0.896 log2 normalized intensity. Next, “CTAGTTAAGTCACTGGGCTGATGACCTTTGGCCTAGGGAGATTAGAGTATCGGTCGA”: 6.81 log2 normalized intensity.

The values are drawn from PMC10726135, “HNF4α isoforms regulate the circadian balance between carbohydrate and lipid metabolism in the liver”.
